Drawing on publication PMC11062922 (Nature Chemical Biology, 2023), this text covers potency estimated from few doses for 25 molecules.

The structures appear in SMILES notation. Where two headings read alike, the source gives them in different places.

What all share (design): species or system human, MV4-11 + K-562 + COLO205 + SK-N-BE2 + OVCAR-8
Assay [1] relates to CDC7. Particulars: read-out: apparent Kd, n = 1.
Assay [2] has as its system PIP4K2C. Particulars: read-out: apparent Kd; compound concentrations:100 nM and 1000 nM (sheet 'Samples'); n = 1.
In assay [3] the test system is PRKCA. Conditions: read-out: apparent Kd; compound concentrations:100 nM and 1000 nM (sheet 'Samples'); n = 1.
The test system of assay [4] is RAB5C. Particulars: read-out: apparent Kd; compound concentrations:100 nM and 1000 nM (sheet 'Samples'); n = 1.
Assay [5] deals with PAK6. Particulars: read-out: apparent Kd; compound concentrations:100 nM and 1000 nM (sheet 'Samples'); n = 1.
Assay [6] has as its system AXL. Particulars: read-out: apparent Kd; compound concentrations: 100 nM and 1000 nM (sheet 'Samples'), CATDS: 1.37984345324301E-2; n = 1.
In assay [7] the test system is FGFR1. Particulars: read-out: apparent Kd; compound concentrations: 100 nM and 1000 nM (sheet 'Samples'), CATDS: 1.6795329465602301E-2; n = 1.
The test system of assay [8] is NUAK2. Conditions: read-out: apparent Kd; compound concentrations: 100 nM and 1000 nM (sheet 'Samples'), CATDS: 9.7596009365087198E-3; n = 1.
The test system of assay [9] is FECH. Conditions: read-out: apparent Kd; compound concentrations:100 nM and 1000 nM (sheet 'Samples'); n = 1.
For assay [10], the system named is ATR. Conditions: read-out: apparent Kd, n = 1.
The subject of assay [11] is MCM5. Particulars: read-out: apparent Kd; compound concentrations:100 nM and 1000 nM (sheet 'Samples'); n = 1.
Assay [12] deals with STK11. Conditions: read-out: apparent Kd; compound concentrations:100 nM and 1000 nM (sheet 'Samples'); n = 1.
For assay [13], the system named is MAP3K1. Conditions: read-out: apparent Kd, n = 1.
For assay [14], the system named is MAP3K4. Particulars: read-out: apparent Kd, compound concentrations: 100 nM and 1000 nM (sheet 'Samples'), n = 1.
Assay [15] has as its system AIFM1. Particulars: read-out: apparent Kd, n = 1.
The test system of assay [16] is MAPK1. Conditions: read-out: apparent Kd, n = 1.
For assay [17], the system named is MST1R. Conditions: read-out: apparent Kd; compound concentrations:100 nM and 1000 nM (sheet 'Samples'); n = 1.
Assay [18] concerns AKT3. Conditions: read-out: apparent Kd; compound concentrations:100 nM and 1000 nM (sheet 'Samples'); n = 1.
Where [19] appears, read: compound concentrations:100 nM and 1000 nM (sheet 'Samples').

For the molecule `N#Cc1cccc(Nc2nccc(-c3cnn4ncccc34)n2)c1` [GW778894X], the potency estimated from few doses in assay [1] (setting [19]) was 1240 nM; in assay [2] it was 113 nM; in assay [3], 1180 nM. Turning to `CC(=O)c1c(-c2ccncc2)[nH]c(-c2ccncc2)c1C` [GW493036X], the potency estimated from few doses in [4] was 1600 nM. Take `COc1cc2ncn(-c3cc(OCCCc4ccccc4)c(C(N)=O)s3)c2cc1OC` [GSK205189A]: in assay [5], the potency estimated from few doses is 1960 nM.

Take `CNC(=O)c1ccccc1Nc1nc(Nc2cccc(CS(C)(=O)=O)c2)ncc1C.O=CO` [GSK1520489A]: the values for the potency estimated from few doses in assay [6], in [7] and in assay [8] were 374 nM, 213 nM and 1500 nM, respectively. With `COc1cc2ncn(-c3cc(OCc4ccncc4)c(C(N)=O)s3)c2cc1OC` [GSK336313A], in [9], the potency estimated from few doses was 2250 nM.

Regarding `Nc1nc(N)c2nc(-c3ccccc3)[nH]c2n1` [SKF-12778], the potency estimated from few doses is 520 nM in assay [10] (setting [19]), 2160 nM in assay [11] and 1740 nM in assay [12]. As to `CS(=O)(=O)c1ccc(-c2cnc(N)c(C(=O)Nc3ccccc3)n2)cc1` [VE-821], the potency estimated from few doses in assay [10] (compound concentrations: 100 nM and 1000 nM (sheet 'Samples'), CATDS: 0.19985195991101001) was 648 nM.

As to `COc1cccc(-n2cnc3c(N/N=C/c4ccncc4)ncnc32)c1` [GW813360X], in assay [13] (compound concentrations: 100 nM and 1000 nM (sheet 'Samples'), CATDS: 0.17625774536474501), the potency estimated from few doses is 1040 nM. In the case of `N#Cc1cnc2cc(-c3cnc(CNCCN4CCOCC4)s3)ccc2c1Nc1ccc(Oc2ccccc2)cc1` [GW664114X], the potency estimated from few doses in assay [14] (CATDS: 5.1499823560292202E-2) was 914 nM. `CN1CCN(Cc2ccc(NC(=O)Nc3ccc(N(C)c4ccnc(Nc5ccc(CS(C)(=O)=O)cc5)n4)cc3)cc2)CC1.Cl` [GW827654A]: the potency estimated from few doses in [14] (CATDS: 3.4818891633212903E-2) is 1770 nM.

With `Cc1ccc(C(=O)NC2CC2)cc1-c1ccc2[nH]ncc2c1` [GW820759X], the potency estimated from few doses in [15] (compound concentrations: 100 nM and 1000 nM (sheet 'Samples'), CATDS: 0.35268476986263803) is 1040 nM.

Consider `COc1cccc(C2=C(c3cn(C)c4c(C)cccc34)C(=O)NC2=O)c1` [RO3301012-000], for which, in assay [1] (compound concentrations: 100 nM and 1000 nM (sheet 'Samples'), CATDS: 0.10055770090402801), the potency estimated from few doses was 1800 nM. On to `Cl.Oc1ccc2ncnc(Nc3ccc(OCc4ccccc4)cc3)c2c1` [GI262866A], for which the potency estimated from few doses in assay [16] (setting [19]) is 617 nM. Consider `Cc1[nH]nc2c1N=C(c1ccccc1Cl)c1cc([N+](=O)[O-])ccc1N2` [RO0274406-000], for which the potency estimated from few doses in assay [16] (compound concentrations: 100 nM and 1000 nM (sheet 'Samples'), CATDS: 7.1630348262951699E-2) was 1230 nM. Regarding `COc1cc(F)c(F)c(F)c1C(=O)c1cnc(NC2CCN(S(C)(=O)=O)CC2)nc1N` [RO4600703-000], the potency estimated from few doses in assay [15] (setting [19]) was 939 nM; in [16] (setting [19]), 1580 nM. For `COc1cc2ncn(-c3cc(O[C@H](C)c4ccccc4Cl)c(C(N)=O)s3)c2cc1OC` [GSK237701A], the potency estimated from few doses in assay [13] (setting [19]) was 398 nM.

Regarding `CCCCCNC(=O)[C@@H]1CCCN2C(=O)CC[C@H](NC(=O)[C@H](Cc3ccc(OP(=O)(O)O)cc3)NC(C)=O)C(=O)N12` [RO0324694-000], in assay [15] (setting [19]), the potency estimated from few doses was 1670 nM. Consider `CC(=O)Nc1ccc2c(C3=C(c4cn(C)c5ccccc45)C(=O)NC3=O)cn(C)c2c1` [RO0317596-000], for which the potency estimated from few doses in assay [16] (compound concentrations: 100 nM and 1000 nM (sheet 'Samples'), CATDS: 0.12847476759448101) is 1100 nM. Regarding `Cn1cc(C2=C(c3cccc([N+](=O)[O-])c3)C(=O)NC2=O)c2ccccc21` [RO0317474-000], the potency estimated from few doses in [1] (compound concentrations: 100 nM and 1000 nM (sheet 'Samples'), CATDS: 0.13743963750211899) was 1670 nM. On to `Cn1cc(C2=C(c3cn(CCCCCO)c4ccccc34)C(=O)NC2=O)c2ccccc21` [RO0318053-000], for which the potency estimated from few doses in assay [1] (compound concentrations: 100 nM and 1000 nM (sheet 'Samples'), CATDS: 8.0152233997933905E-2) was 1890 nM.

Consider `COc1cc2ncn(-c3cc(OCc4sccc4Cl)c(C(N)=O)s3)c2cc1OC` [GSK448459A], for which, in [13] (setting [19]), the potency estimated from few doses was 511 nM. On to `NC(=O)c1cccnc1COc1cc(-c2ccc(N3CCOCC3)nc2)cc2ncccc12` [BI01125081], for which the potency estimated from few doses in [17] was 1120 nM. For the molecule `Nc1c(C(=O)c2ccccc2)cnn1-c1ccc(F)cc1` [RO1151246-000], the potency estimated from few doses in assay [18] is 1420 nM. For `Fc1ccc(-c2ncn(C3CCNCC3)c2-c2ccnc(Oc3ccc4c(c3)OCO4)n2)cc1` [SB-250715], in assay [18], the potency estimated from few doses was 2290 nM. Consider `Cl.Fc1cccc(COc2ccc(Nc3ncnc4cc(-c5ccc[nH]5)sc34)cc2Cl)c1` [GW693881A], for which the potency estimated from few doses in [15] (compound concentrations: 100 nM and 1000 nM (sheet 'Samples'), CATDS: 0.160865216132973) was 1350 nM.
